40 compounds from PubChem BioAssay (NCI) can be followed below.

The panel holds about 83,000 compounds, 20% with a hit somewhere; the sample as a whole holds those more often.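 Step 1: grow cells in 96-well plates. Step 2: add test compound at a single concentration. Step 3: incubate 48 h. Step 4: record percent growth.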 A number with no mark means an inactive call. Active and inactive are the calls of the source. Rule for the calls: active = growth percent below 10; inactive = the rest.

One test deals with NCI-H226 lung. Kind of test: NCI-60 one-dose screen, 48 h (100 = growth as untreated, 0 = no growth, -100 = all killed). The note with it: 10 µM unless noted.
For the compound `COc1cc(C2c3cc(OC(C)=O)c(OC)cc3CC3C(=O)OCC32)ccc1OC(C)=O` (centres undefined), the growth is 107%.

As for `CCOC(=O)c1ccc(NC(=O)c2nc(-c3cc(OC)c(OC)c(OC)c3)n(-c3ccc(Cl)cc3)n2)cc1`, the growth is 90.9%.

Take `Cc1nc2sc(C(=O)Nc3cccc(Br)c3)c(N)c2cc1C(O)c1ccccc1` (centres undefined): the growth is 61.7%.

Consider `OB1OCc2cc(/C=C/c3cccc(C(F)(F)F)c3)ccc21`, for which the growth is -10.2% (active).

As for `COC(=O)[C@@H](CCCCNC(=O)[C@]12CCC(C)(C)C[C@@H]1C1=CC[C@@H]3[C@@]4(C)C/C(=C/c5ccco5)C(=O)C(C)(C)[C@@H]4CC[C@@]3(C)[C@]1(C)CC2)NC(=O)[C@]12CCC(C)(C)C[C@@H]1C1=CC[C@@H]3[C@@]4(C)C/C(=C/c5ccco5)C(=O)C(C)(C)[C@@H]4CC[C@@]3(C)[C@]1(C)CC2`, the growth was 103%.

As to `COc1c(C(=O)Nc2ccc(C)c(Br)c2)ccc2ccccc12`, the growth is 103%.

As for `COC(=O)CC[C@@H]1O[C@@H](c2cccc(C(F)(F)F)c2)[C@@H](O)[C@H]1O`, the growth is 103%.

`COc1ccc(/C=C(\C#N)n2nnc3cc(F)c(F)cc32)cc1`: the growth was 101%.

Regarding `CCCC/C(CC)=N\NS(=O)(=O)c1ccc([N+](=O)[O-])cc1`, the growth was 93.4%.

Consider `CCC(C(=O)[C@@H](C)[C@@H](O)[C@H](C)[C@@H]1O[C@@H]([C@@H](CC)C(=O)ONC(=O)c2ccccc2)CC[C@@H]1C)[C@H]1O[C@]2(C=CC(=O)[C@]3(CC[C@@](C)([C@H]4CC[C@](O)(CC)[C@H](C)O4)O3)O2)[C@H](C)C[C@@H]1C` (some centres undefined), for which the growth is 42%.

Regarding `COC(=O)[C@]12CCC(C)(C)C[C@H]1[C@H]1/C(=N/OCCc3nn[nH]n3)C[C@@H]3[C@@]4(C)CC[C@H](OC(C)=O)C(C)(C)[C@@H]4CC[C@@]3(C)[C@]1(C)CC2`, the growth was 33.3%.

With `N#CC(C#N)N=Nc1ccc(Br)cc1`, the growth was 79%.

Take `CCOC(=O)NC(C)C`: the growth was 112%.

Regarding `CCCNC(=O)Nc1ccc2cc3ccc(NC(=O)NCCC)cc3nc2c1`, the growth is 90.7%.

Take `C=CCN=c1sc2c(n1NC(=O)c1cc3ccc1CCc1ccc(cc1)CC3)C(=O)c1ccccc1C2=O`: the growth was 48.5%.

Turning to `Cc1ccc2c(n1)C(=O)C(Br)=C(CC(C)C)C2=O`, the growth is 97.2%.

As for `CC(C)COc1nc2c(c(=O)n(C)c(=O)n2C)n1C`, the growth was 94.5%.

With `Cc1ccccc1/C=C/C(=O)c1cccc(OCCCCOc2cccc(C(=O)/C=C/c3ccccc3C)c2)c1`, the growth was 91.7%.

For the compound `COc1ccc2cc1Oc1ccc(cc1)C[C@H]1c3c(cc4c(c3Oc3cc5c(cc3OC)CCN(C)[C@@H]5C2)OCO4)CCN1C`, the growth is 87.4%.

For `CCOC(=O)c1csc(NC(=O)COc2ccc(/C=C3\Oc4ccccc4C3=O)cc2)n1`, the growth is 108%.

Regarding `CC(C)C1=NOC(=O)C1=Cc1cn(-c2ccccc2)nc1-c1ccc(F)cc1`, the growth is 93.7%.

With `CCOC(=O)C/C(=N\Nc1cc(=O)[nH]c2ccc(Br)cc12)C(=O)OCC`, the growth is 86.9%.

Turning to `Cc1cc(=O)n(C(=O)Nc2ccccc2Cl)c2cc(O)ccc12`, the growth is 98.7%.

With `CSc1nnc(-c2cc3c([nH]c4ccccc43)c(-c3cccc(O)c3)n2)n1-c1ccccc1`, the growth was 51.6%.

In the next test the test system is NCI-H322M lung. The description is as above. The note with it: 10 µM unless noted.
As to `COc1ccc(OC)c(/C=N/Nc2ncnc3c2c(C)nn3C)c1`, the growth was 114%.

As for `Cc1c[n+](Cc2ccc3ccccc3c2)cn1Cc1ccc2ccccc2c1`, the growth is 65.7%.

As to `COc1cc(OC)c(/C=C/C(=O)c2c(OC)cccc2OC)c(OC)c1`, the growth is 1.28% (active).

On to `COC(=O)c1c(C)nc(C)c2c1C(=O)C(Br)=C(NCc1ccccc1)C2=O`, for which the growth is 31.4%.

With `CCNCCNc1cc(-c2ccc(C(F)(F)F)cc2)c(C#N)c2nc3ccccc3n12`, the growth was -56.2% (active).

Consider `CSc1nc2ccccc2cc1/C=[N+](\[O-])c1ccccc1`, for which the growth was 85.7%.

Consider `CC(=O)Oc1ccc(N2C(=O)C(Cl)=C(Nc3cccc(C(F)(F)F)c3)C2=O)cc1`, for which the growth was 98.6%.

Consider `CC(=O)Oc1ccc(C)cc1C`, for which the growth is 108%.

For `O=C(Nc1ccc(Oc2cccc(Cl)c2)c(Cl)c1)c1cnccn1`, the growth was 47.9%.

For the compound `CCC(=O)Oc1ccc(-c2ccccc2)cc1Br`, the growth is 111%.

With `CCN(CC)CC(O)COc1c(Br)c(Br)c(Br)c2c1OC(C)(C)C2` (centres undefined), the growth was 60.7%.

For `Fc1cc2c(cc1Cl)N(c1ncnc3ccc(-c4ccc5n[nH]nc5c4)cc13)CC2`, the growth is 54.5%.

On to `Nc1c(C(=O)Nc2ccncc2)sc2nc3c(cc12)C(O)CCC3` (centres undefined), for which the growth is 84.1%.

`CCOC(=O)c1cc2c(n1Cc1cc(OC)c(OC)c(OC)c1)-c1nc(N)sc1CCC2`: the growth is 81.7%.

Take `Cc1ccc(Nn2c(SCC(=O)Nc3nc(-c4ccccc4)cs3)nc(C)c2C)cc1`: the growth was 96%.

For `O=C(NCc1ccc(Cl)cc1Cl)C1CCC(=O)N1c1cccs1` (centres undefined), the growth was 104%.

With `COc1cc(C2c3cc(OC(C)=O)c(OC)cc3CC3C(=O)OCC32)ccc1OC(C)=O` (centres undefined), the growth was 115%.

Turning to `CCOC(=O)c1ccc(NC(=O)c2nc(-c3cc(OC)c(OC)c(OC)c3)n(-c3ccc(Cl)cc3)n2)cc1`, the growth is 81.1%.

Take `Cc1nc2sc(C(=O)Nc3cccc(Br)c3)c(N)c2cc1C(O)c1ccccc1` (centres undefined): the growth was 61%.

For the compound `OB1OCc2cc(/C=C/c3cccc(C(F)(F)F)c3)ccc21`, the growth was 20.7%.

Turning to `COC(=O)[C@@H](CCCCNC(=O)[C@]12CCC(C)(C)C[C@@H]1C1=CC[C@@H]3[C@@]4(C)C/C(=C/c5ccco5)C(=O)C(C)(C)[C@@H]4CC[C@@]3(C)[C@]1(C)CC2)NC(=O)[C@]12CCC(C)(C)C[C@@H]1C1=CC[C@@H]3[C@@]4(C)C/C(=C/c5ccco5)C(=O)C(C)(C)[C@@H]4CC[C@@]3(C)[C@]1(C)CC2`, the growth was 93.9%.

In the case of `COc1c(C(=O)Nc2ccc(C)c(Br)c2)ccc2ccccc12`, the growth is 104%.

For `COC(=O)CC[C@@H]1O[C@@H](c2cccc(C(F)(F)F)c2)[C@@H](O)[C@H]1O`, the growth was 103%.

With `COc1ccc(/C=C(\C#N)n2nnc3cc(F)c(F)cc32)cc1`, the growth is 72.6%.

Turning to `CCCC/C(CC)=N\NS(=O)(=O)c1ccc([N+](=O)[O-])cc1`, the growth was 109%.

In the case of `CCC(C(=O)[C@@H](C)[C@@H](O)[C@H](C)[C@@H]1O[C@@H]([C@@H](CC)C(=O)ONC(=O)c2ccccc2)CC[C@@H]1C)[C@H]1O[C@]2(C=CC(=O)[C@]3(CC[C@@](C)([C@H]4CC[C@](O)(CC)[C@H](C)O4)O3)O2)[C@H](C)C[C@@H]1C` (some centres undefined), the growth was 37.4%.

For `COC(=O)[C@]12CCC(C)(C)C[C@H]1[C@H]1/C(=N/OCCc3nn[nH]n3)C[C@@H]3[C@@]4(C)CC[C@H](OC(C)=O)C(C)(C)[C@@H]4CC[C@@]3(C)[C@]1(C)CC2`, the growth is 64.6%.

Consider `N#CC(C#N)N=Nc1ccc(Br)cc1`, for which the growth is 100%.

On to `CCOC(=O)NC(C)C`, for which the growth was 107%.

`CCCNC(=O)Nc1ccc2cc3ccc(NC(=O)NCCC)cc3nc2c1`: the growth is 100%.

As to `C=CCN=c1sc2c(n1NC(=O)c1cc3ccc1CCc1ccc(cc1)CC3)C(=O)c1ccccc1C2=O`, the growth was 67.8%.

In the case of `Cc1ccc2c(n1)C(=O)C(Br)=C(CC(C)C)C2=O`, the growth was 96.5%.

Turning to `CC(C)COc1nc2c(c(=O)n(C)c(=O)n2C)n1C`, the growth is 105%.

`Cc1ccccc1/C=C/C(=O)c1cccc(OCCCCOc2cccc(C(=O)/C=C/c3ccccc3C)c2)c1`: the growth was 92.1%.

In the case of `COc1ccc2cc1Oc1ccc(cc1)C[C@H]1c3c(cc4c(c3Oc3cc5c(cc3OC)CCN(C)[C@@H]5C2)OCO4)CCN1C`, the growth was 56%.

For the compound `CCOC(=O)c1csc(NC(=O)COc2ccc(/C=C3\Oc4ccccc4C3=O)cc2)n1`, the growth was 95.4%.

Regarding `CC(C)C1=NOC(=O)C1=Cc1cn(-c2ccccc2)nc1-c1ccc(F)cc1`, the growth is 94.9%.

As for `CCOC(=O)C/C(=N\Nc1cc(=O)[nH]c2ccc(Br)cc12)C(=O)OCC`, the growth is 92.9%.

With `Cc1cc(=O)n(C(=O)Nc2ccccc2Cl)c2cc(O)ccc12`, the growth was 88.7%.

Regarding `CSc1nnc(-c2cc3c([nH]c4ccccc43)c(-c3cccc(O)c3)n2)n1-c1ccccc1`, the growth was 43.3%.
